Test results reported in PubChem BioAssay (NCATS).
Where “and” joins values, the source holds several entries; their conditions need not be identical. Equal entries are not always repeated. Unmarked numbers belong to inactive results. Records with an inconclusive call do not appear. Calls of active or inactive are those of the source. Unless noted, the call rests on the fitted dose curve; in most records, active means well fitted curve in the direction sought with a large enough effect; inconclusive means small, poorly fitted or top-dose-only effect, or another doubt; inactive means no such curve, though single readings can be large; an effect the other way counts as inactive or inconclusive.

Assays:
[1] = Cell Viability - BJ (AID 421; calls by dose curve;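 further: potency means the concentration at half of the fitted maximal effect; cells exposed to compound for 40 hours at 37 °C before readout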); conditions: BJ fibroblast viability, qHTS
Summary of the method: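 Quantitative HTS: ATP depletion in BJ cells after 40 hr compound exposure in complete culture medium, detected with CellTiter-Glo; AC50 from standard Hill fits.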

[2] = Cell Viability - Jurkat (AID 426;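 active means dose-dependent loss of cell ATP signal giving a full or clear fitted curve, ranked by lower potency value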;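 further: potency means the concentration at half of the fitted maximal effect; cells exposed to compound for 40 hours at 37 °C before ATP read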); conditions: qHTS
Summary of the method: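 Seed 5000 Jurkat E6-1 cells/well; add compound; incubate 40 hr at 37 °C; add CellTiter-Glo; wait 20 min at room temperature; read luminescence. Fit concentration-response with Hill equation for AC50.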

[3] = Cell Viability - N2a (AID 540); conditions: N2a mouse neuroblastoma cell viability; activity change, negative = cytotoxicity: at 92.2 µM (top of the series);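 further: cells exposed to compound for 40 h at 37 °C; nearly all actives have a fitted effect of over 45% in size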; further: potency means the concentration at half of the fitted maximal effect;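 on activity change, negative = cytotoxicity: plate controls were DMSO alone for no effect and tamoxifen control for full effect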
Summary of the method: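 First, 1500 N2a cells per well incubate 5 hr at 37 °C; next, compounds are added and incubated 40 hr at 37 °C; finally CellTiter-Glo is added and luminescence read after 20 min, with AC50 derived by Hill modeling.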

[4] = Cell Viability - Mesenchymal (AID 546); conditions: mesenchymal cells viability, qHTS; activity change, negative = cytotoxicity: at 91.7 µM (top of the series);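 further: cells exposed to compound for 40 hours before reading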; further: potency means the concentration at half of the fitted maximal effect;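 on activity change, negative = cytotoxicity: 0% = DMSO only and -100% = 100 µM tamoxifen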
Summary of the method: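 AC50 values reflect the drop in intracellular ATP in a human kidney mesenchymal line derived from normal glomeruli. Treatment lasts 40 hr at 37 °C in complete medium, and the signal comes from CellTiter-Glo luminescence.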

[5] = Cellular Toxicity (caspase-3) HepG2 (AID 654);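 further: cells exposed to compound for 16 hours before reading; 0% = DMSO alone and 100% = caspase signal from 100 µM tamoxifen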
Summary of the method: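 qHTS, HepG2, 1500 cells/well, complete medium; cpd 16 h 37 °C; Caspase-Glo 3/7, 20 min RT; lum. Norm: DMSO vs 100 uM tamoxifen; AC50 Hill fit.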

[6] = Cellular Toxicity (caspase-3) Renal Proximal Tubule (AID 667); conditions: renal proximal tubule cells; at 91.7 µM (top of the series) unless noted;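 further: cells exposed to compound for 16 hours at 37 °C before detection; 0% = DMSO basal and 100% = 10 µM staurosporine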
Summary of the method: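 Primary rat proximal tubule cells, 1000/well, 5 h plating at 37 °C, then compound 16 h at 37 °C. Caspase-Glo 3/7 reagent, 1 h RT, luminescence. Normalized to DMSO (basal) and 10 uM staurosporine (100%); Hill-fit AC50.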

[7] = MultiTox-Fluor Cytotoxicity Assay - LYMP1-002 - Live Cells (AID 955);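 further: cells exposed to compound for 16 hours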; further: potency means the concentration at half of the fitted maximal effect
Summary of the method: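 Cytotoxicity in the human lymphoblastoid line LYMP1-002 is measured as loss of live-cell protease activity after 16 h treatment in complete culture medium. AC50 is derived from Hill-equation fits of qHTS concentration-response data.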

[8] = MultiTox-Fluor Cytotoxicity Assay - LYMP1-003 - Live Cells (AID 962);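 further: cells exposed to compound for 16 hours at 37 °C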; further: potency means the concentration at half of the fitted maximal effect
Summary of the method: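 Cells plated at 2500 per well and incubated 5 hr; compounds added and incubated 16 hr at 37 C; MultiTox-Fluor reagent added for 60 min at room temperature; fluorescence of liberated AFC measured at 405/510 nm.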

[9] = qHTS assay for environmental chemicals that activate the Aryl hydrocarbon Receptor (AhR) signaling pathway (AID 651777); conditions: 1A2-DRE human hepatoma cells, luciferase, 24 h; activation: hits give high values; further: nearly all actives have a fitted effect of over 15% in size; further: potency means the concentration at half of the fitted maximal effect; on activation: % of control where 0% means no effect
Summary of the method: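 Concentration–response screening used 1,200 1A2-DRE cells per well, 24 hr compound exposure (37 C, 5% CO2), and One-Glo luminescence as the AhR-driven CYP1A2 reporter signal.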

[10] = qHTS assay for small molecule agonists of the antioxidant response element (ARE) signaling pathway measured by Nrf2-dependant transcriptional activity - cell viability counter screen (AID 720653; active means well fitted curve in the direction sought with a large enough effect in the repeat runs; an effect the other way counts as inactive or inconclusive; further: potency means the concentration at half of the fitted maximal effect; on max response: on the % scale 0 is the no-effect control and ±100 the full control effect); conditions: ARE-bla HepG2 viability, CellTiter-Glo ATP luminescence, 16 h; max response: hits give low values
Summary of the method: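 Cytotoxicity counter screen: intracellular ATP quantified by CellTiter-Glo luminescence in the same ARE-bla HepG2 plates, after 16 h compound exposure and a 2 h beta-lactamase substrate step.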

[11] = molecular target: Glucocorticoid receptor (Homo sapiens) (UniProt P04150); assay: GR-GFP Redistribution (AID 450;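 active means compounds whose dose series gives a full or clear partial fitted curve of increased nuclear translocation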; further: potency means the concentration at half of the fitted maximal effect); conditions: U2OS GR-GFP nuclear translocation, laser cytometry, 2 h
Glucocorticoid receptor (Homo sapiens), sequence (P04150 whole entry, looked up, the tested form may be a part): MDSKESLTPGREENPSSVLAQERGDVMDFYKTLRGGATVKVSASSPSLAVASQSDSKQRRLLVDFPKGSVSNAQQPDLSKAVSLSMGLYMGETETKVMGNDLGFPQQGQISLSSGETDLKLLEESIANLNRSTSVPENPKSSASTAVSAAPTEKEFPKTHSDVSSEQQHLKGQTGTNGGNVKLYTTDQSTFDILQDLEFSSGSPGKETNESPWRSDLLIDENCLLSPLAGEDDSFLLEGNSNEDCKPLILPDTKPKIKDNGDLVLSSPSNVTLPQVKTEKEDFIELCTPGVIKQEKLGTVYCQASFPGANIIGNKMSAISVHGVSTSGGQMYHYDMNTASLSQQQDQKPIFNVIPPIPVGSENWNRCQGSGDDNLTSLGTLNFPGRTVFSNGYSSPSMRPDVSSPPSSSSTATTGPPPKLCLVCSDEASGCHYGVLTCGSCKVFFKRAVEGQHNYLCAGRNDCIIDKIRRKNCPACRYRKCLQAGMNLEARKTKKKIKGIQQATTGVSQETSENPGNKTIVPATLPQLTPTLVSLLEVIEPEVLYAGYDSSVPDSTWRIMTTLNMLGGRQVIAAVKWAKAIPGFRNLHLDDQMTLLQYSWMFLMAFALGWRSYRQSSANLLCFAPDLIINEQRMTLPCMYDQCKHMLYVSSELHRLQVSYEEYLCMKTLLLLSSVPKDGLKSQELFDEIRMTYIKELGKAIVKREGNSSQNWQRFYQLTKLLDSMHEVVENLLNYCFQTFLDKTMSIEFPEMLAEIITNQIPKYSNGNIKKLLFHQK

[12] = molecular target: Glucocorticoid receptor (Homo sapiens) (UniProt P04150); assay: GR-EFC Redistribution (AID 451; calls by dose curve; further: potency means the concentration at half of the fitted maximal effect); conditions: CHO-K1 GR-EFC translocation, beta-gal luminescence, 2 h
Summary of the method: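 Translocation of GR-ED fusion to nuclear EA restores b-gal, read by luminescence after 1 h room-temperature detection. Engineered CHO-K1 biosensor cells, 1,000/well, exposed 2 h at 37 C to titrations up to 46 uM final.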

[13] = molecular target: Cytochrome P450 2D6 (Homo sapiens) (UniProt P10635); assay: qHTS Assay for Inhibitors and Substrates of Cytochrome P450 2D6 (AID 891); further: nearly all actives have a fitted effect of over 60% in size; further: potency means the concentration at half of the fitted maximal effect
Cytochrome P450 2D6 (Homo sapiens), sequence (P10635 whole entry, looked up): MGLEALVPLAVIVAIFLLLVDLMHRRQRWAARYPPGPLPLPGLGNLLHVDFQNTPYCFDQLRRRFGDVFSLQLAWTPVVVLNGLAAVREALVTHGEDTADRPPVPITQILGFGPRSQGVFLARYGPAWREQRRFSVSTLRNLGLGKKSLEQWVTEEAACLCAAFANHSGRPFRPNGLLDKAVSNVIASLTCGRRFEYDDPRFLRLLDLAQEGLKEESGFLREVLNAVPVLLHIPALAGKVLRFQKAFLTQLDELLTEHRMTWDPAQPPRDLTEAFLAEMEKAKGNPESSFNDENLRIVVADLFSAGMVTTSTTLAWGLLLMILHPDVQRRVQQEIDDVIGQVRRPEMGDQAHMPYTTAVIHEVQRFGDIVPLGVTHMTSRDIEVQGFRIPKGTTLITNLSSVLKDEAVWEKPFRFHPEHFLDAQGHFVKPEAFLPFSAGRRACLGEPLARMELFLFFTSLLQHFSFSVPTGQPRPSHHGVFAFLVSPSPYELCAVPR
Summary of the method: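 Human CYP2D6 (5 nM) with 30 uM Luciferin-ME EGE (at Km) in 100 mM KPO4, compound preincubated 10 min, then NADPH regeneration system for 60 min at room temperature. Luciferin read by luminescence; normalized to 1.43 uM quinidine.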

[14] = Cell Viability - MRC5 (AID 434; calls by dose curve;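 further: potency means the concentration at half of the fitted maximal effect; cells exposed to compound for 40 hours at 37 °C; potency reflects cytotoxicity seen as loss of intracellular ATP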); conditions: MRC5 lung fibroblast viability, qHTS
Summary of the method: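 qHTS cytotoxicity in human lung fibroblast MRC5 cells; 40 hr treatment, 37 °C; cellular ATP by luciferase luminescence; DMSO = 0%, 100 uM tamoxifen = 100% inhibition; Hill-fit AC50.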

[15] = molecular target: Mitogen-activated protein kinase 10 (Mus musculus) (UniProt Q61831); assay: JNK3 AlphaScreen Assay (AID 530; active means well fitted curve in either direction with a large enough effect, not every such curve was filed as active;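 further: kinase came from lysate of stimulated human HepG2 cells; signal reports phosphorylation of biotinylated GST-cJun 1-79 at Ser73 with 10 µM ATP; on the % scale 0 is the no-effect control and ±100 the full control effect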)
Summary of the method: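 Room-temperature AlphaScreen kinase assay; pre-activated HepG2 lysate as JNK3 source, biotin-GST-cJun(1-79) substrate, 10 uM ATP, compound 15 min preincubation.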

[16] = Cell Viability - Renal Proximal Tubule (AID 545); conditions: renal proximal tubule cells viability; activity change, negative = cytotoxicity: at 91.7 µM (top of the series) unless noted;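 further: cells exposed to compound for 40 hours; 0% = DMSO only and -100% = 100 µM tamoxifen; nearly all actives have a fitted effect of over 40% in size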
Summary of the method: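 Primary rat renal proximal tubule cells (1000/well) were treated with compounds for 40 hr at 37 °C in complete medium. Intracellular ATP was measured by CellTiter-Glo luminescence, and AC50 values came from Hill-equation fits of concentration-response data.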

[17] = molecular target: 3',5'-cyclic-AMP phosphodiesterase 4B (Homo sapiens) (UniProt Q07343); assay: qHTS Assay for Inhibitors of PDE-IV (AID 607; active means well fitted activation curve with a large enough effect in the main read-out, with a control signal flat, not every such curve was filed as active; further: % of control where 0% means no effect)
3',5'-cyclic-AMP phosphodiesterase 4B (Homo sapiens), sequence (Q07343 whole entry, looked up): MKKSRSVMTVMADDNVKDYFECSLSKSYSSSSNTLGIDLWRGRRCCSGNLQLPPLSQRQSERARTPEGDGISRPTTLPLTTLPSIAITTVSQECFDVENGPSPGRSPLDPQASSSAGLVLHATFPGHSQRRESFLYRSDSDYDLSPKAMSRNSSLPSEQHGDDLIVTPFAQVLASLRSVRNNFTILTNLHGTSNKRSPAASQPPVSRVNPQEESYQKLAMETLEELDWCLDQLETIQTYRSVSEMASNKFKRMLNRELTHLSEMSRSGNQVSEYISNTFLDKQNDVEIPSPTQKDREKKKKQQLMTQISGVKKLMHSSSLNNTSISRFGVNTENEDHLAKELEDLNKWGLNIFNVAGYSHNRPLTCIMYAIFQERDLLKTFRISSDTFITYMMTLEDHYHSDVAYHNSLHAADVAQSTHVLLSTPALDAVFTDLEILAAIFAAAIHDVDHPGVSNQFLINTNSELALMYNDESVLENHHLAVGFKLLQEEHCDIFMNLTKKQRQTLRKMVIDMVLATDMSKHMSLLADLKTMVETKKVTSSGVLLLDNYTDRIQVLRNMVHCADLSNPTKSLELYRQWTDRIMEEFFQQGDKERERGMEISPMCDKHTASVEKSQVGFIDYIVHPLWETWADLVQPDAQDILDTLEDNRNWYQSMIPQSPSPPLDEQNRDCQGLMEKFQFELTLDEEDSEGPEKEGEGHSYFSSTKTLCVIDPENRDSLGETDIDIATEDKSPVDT
Summary of the method: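 Live HEK293 cells with a modified cyclic nucleotide-gated (CNG) channel report intracellular cAMP via membrane-potential dye fluorescence (ex 535/em 590 nm). Endogenous PDE-IV was targeted. Compounds were tested at up to 22.9 uM final; RO 20-1724 100 uM served as control.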

[18] = molecular target: Cytochrome P450 2C9 (Homo sapiens) (UniProt P11712); assay: qHTS Assay for Inhibitors and Substrates of Cytochrome P450 2C9 (AID 883); further: nearly all actives have a fitted effect of over 60% in size; further: potency means the concentration at half of the fitted maximal effect
Cytochrome P450 2C9 (Homo sapiens), sequence (P11712 whole entry, looked up): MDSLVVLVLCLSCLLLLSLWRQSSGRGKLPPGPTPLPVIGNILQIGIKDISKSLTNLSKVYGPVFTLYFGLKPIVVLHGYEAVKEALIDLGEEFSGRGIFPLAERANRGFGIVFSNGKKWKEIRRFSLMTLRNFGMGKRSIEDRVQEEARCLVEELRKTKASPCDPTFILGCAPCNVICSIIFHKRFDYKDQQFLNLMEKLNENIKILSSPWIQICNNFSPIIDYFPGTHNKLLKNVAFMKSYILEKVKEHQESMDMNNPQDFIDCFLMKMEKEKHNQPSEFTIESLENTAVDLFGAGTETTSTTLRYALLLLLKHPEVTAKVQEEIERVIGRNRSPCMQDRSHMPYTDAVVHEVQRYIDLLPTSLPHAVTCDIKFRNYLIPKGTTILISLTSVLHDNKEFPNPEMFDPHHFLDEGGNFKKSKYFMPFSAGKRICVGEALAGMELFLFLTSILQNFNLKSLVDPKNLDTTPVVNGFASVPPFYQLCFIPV
Summary of the method: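 Luminescent read-out of deoxyluciferin hydroxylation, normalized to 57uM sulphaphenazole (AC100). Reaction: 10nM enzyme, 100uM Luciferin-H (equal to KM), 25mM KPO4, 10 min compound preincubation, then 60 min with NADPH regeneration, both at 37C.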

With `O=C(CCl)c1ccccc1` the Potency [1] was 39.2 µM (active), the Potency [2] was 9.5 µM (active) and the activity change, negative = cytotoxicity [3] was -113% (active). For the same molecule, the activity change, negative = cytotoxicity [4] was -109% (active), the outcome [5] was “inactive” and the caspase-3 activation [6] was -4.24%. For the same molecule, the Potency [7] was 31.6 µM (active), the Potency [8] was 39.8 µM (active) and the activation [9] was -0.199% and 2.38%. The max response [10] was -32.5% and -9.07%.

In the case of `CC(C)[C@H]1C(=O)N2CCC[C@@H]2[C@]2(O)O[C@@](NC(=O)[C@H]3C=C4c5cccc6[nH]cc(c56)C[C@H]4N(C)C3)(C(C)C)C(=O)N12`, the Potency [11] is reported as over 46 µM, the Potency [12] is reported as over 46 µM and the Potency [13] is reported as “inactive”.

With `O=[N+]([O-])c1cc(C(F)(F)F)cc([N+](=O)[O-])c1Cl` the Potency [1] was over 92 µM, the Potency [2] was 32.8 µM (active) and the Potency [14] was over 92 µM. The outcome [15] was “inactive”, the Potency [16] was “inactive” and the Potency [4] was “inactive”. The caspase-3 activation [6] was 6.02% [at 91.7 µM, primary cells freshly taken from rat, solvent-only wells 0%, staurosporine 100%], the Potency [7] was “inactive” and the Potency [8] was “inactive”. For the same molecule, the activation [9] was 0.493% and the max response [10] was 4.67%.

With `c1ccc2cc3c(cc2c1)-c1cccc2cccc-3c12` the Potency [1] was over 92 µM, the Potency [2] was over 92 µM and the Potency [14] was over 92 µM. For the same molecule, the activity change, negative = cytotoxicity [3] was -2.25%, the Potency [16] was “inactive” and the Potency [4] was “inactive”. The outcome [5] was “inactive”, the caspase-3 activation [6] was -4.56% and the Potency [7] was “inactive”. The Potency [8] was “inactive”, the Potency [9] was 2.82 µM (active) and 2.51 µM (active) and the max response [10] was -11.7% and -17%.

`Cc1ccc2ccccc2c1C` showed a Potency [1] of over 92 µM, a Potency [2] of over 92 µM and a Potency [14] of over 92 µM. The activation [9] was 1.49% and the max response [10] was 9.36%.

With `N#CC(Cl)Cl` the Potency [1] was over 92 µM, the Potency [2] was 6.52 µM (active) and the Potency [14] was over 92 µM. The outcome [15] was “inactive”, the activity change, negative = cytotoxicity [3] was 13.8% and the Potency [16] was “inactive”. For the same molecule, the Potency [4] was “inactive”, the outcome [5] was “inactive” and the caspase-3 activation [6] was -4.27% [at 91.7 µM, primary cells freshly taken from rat, solvent-only wells 0%, staurosporine 100%]. For the same molecule, the Potency [7] was “inactive”, the Potency [8] was “inactive” and the activation [9] was 1.8%. For the same molecule, the max response [10] was -22.9%.

With `Oc1c(Br)c(Br)c(Br)c(Br)c1Br` the Potency [1] was over 92 µM, the Potency [2] was 39.1 µM (active) and the Potency [14] was over 92 µM. For the same molecule, the activity change, negative = cytotoxicity [3] was -118% (active), the Potency [16] was “inactive” and the Potency [4] was “inactive”. For the same molecule, the outcome [5] was “inactive”, the caspase-3 activation [6] was 1.89% and the Potency [7] was “inactive”. For the same molecule, the Potency [8] was “inactive”, the activation [9] was 0.143% and the max response [10] was -1.75%.

For `CC(C)C[C@H]1C(=O)N2CCC[C@@H]2[C@]2(O)O[C@](NC(=O)[C@H]3C=C4c5cccc6[nH]cc(c56)C[C@H]4N(C)C3)(C(C)C)C(=O)N12`, the Potency [11] was over 46 µM, the Potency [12] was over 46 µM and the outcome [17] was “inactive”. The Potency [13] was “inactive”.

In the case of `CN[C@@H](C)[C@@H](O)c1ccccc1`, the Potency [11] is reported as over 46 µM, the Potency [12] is reported as over 46 µM and the outcome [17] is reported as “inactive”. For the same molecule, the Potency [18] was 0.794 µM (active) and the Potency [13] was 12.6 µM (active).

For `Nc1ccccc1C(=O)OCCc1ccccc1`, the Potency [1] was over 92 µM, the Potency [2] was over 92 µM and the Potency [14] was over 92 µM. The activity change, negative = cytotoxicity [3] was -14.5%, the Potency [4] was “inactive” and the outcome [5] was “inactive”. The caspase-3 activation [6] was -20.4%, the Potency [7] was “inactive” and the Potency [8] was “inactive”. The Potency [9] was 44.7 µM (active) and the max response [10] was 0.51%.

With `C=C[C@@H]1CN2CC[C@H]1C[C@H]2[C@@H](O)c1ccnc2ccccc12` the Potency [11] was over 46 µM, the Potency [12] was over 46 µM and the outcome [15] was “inactive”. The Potency [18] was “inactive” and the Potency [13] was 0.1 µM (active).

`FC(F)(F)c1ccc(Cl)cc1` gave a Potency [1] of over 92 µM, a Potency [2] of over 92 µM and a Potency [14] of over 92 µM. The outcome [15] was “inactive”, the activity change, negative = cytotoxicity [3] was 6.85% and the Potency [16] was “inactive”. The Potency [4] was “inactive”, the outcome [5] was “inactive” and the caspase-3 activation [6] was 5.86% [at 91.7 µM, primary cells freshly taken from rat, solvent-only wells 0%, staurosporine 100%]. The Potency [7] was “inactive”, the Potency [8] was “inactive” and the activation [9] was 0.0226% and 0.781%. For the same molecule, the max response [10] was 7.1% and -8.38%.

With `[CH3][Hg][Cl]` the Potency [1] was 26.7 µM (active), the Potency [2] was 1.49 µM (active) and the Potency [14] was 25.3 µM (active). For the same molecule, the outcome [15] was “inactive”, the Potency [3] was 10 µM (active) and the activity change, negative = cytotoxicity [16] was -104% (active). For the same molecule, the Potency [4] was 6.31 µM (active), the outcome [5] was “inactive” and the caspase-3 activation [6] was -5.2%. For the same molecule, the Potency [7] was 12.6 µM (active), the Potency [8] was 20 µM (active) and the activation [9] was 1.1%. For the same molecule, the Potency [10] was 25.1 µM (active).
